Each structure is given as a SMILES string. Hit rate of the full screen: of about 360,000 compounds, about 25,000 (6.9%) were called active. About 9% were inconclusive and are not listed. Calls come from the whole dose curve; as a rule, active = well fitted inhibition curve with a large enough effect; inconclusive = small, poorly fitted or top-dose-only effect; inactive = flat fitted curve, though single readings scatter. Shown is part of a subset that was picked to be rich in actives. Where a call stands in place of a potency, no number is given.
Potency is the fitted concentration of half-maximal effect.

In the experiment the target is Luciferin 4-monooxygenase (Photinus pyralis) (UniProt P08659). Nature of the experiment: qHTS profiling assay for firefly luciferase inhibitor/activator using purifed enzyme and Km concentrations of substrates (counterscreen for miR-21 project). Note: nearly all actives have a fitted effect of over 55% in size. The following applies: purified FLuc, luminescence inhibition; series mostly up to 57.5 µM. The essentials: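 Purified P. pyralis luciferase, 10 nM final, with Km-level 10 uM D-luciferin and 10 uM ATP in 50 mM Tris acetate pH 7.5, 10 mM Mg acetate, 0.01% Tween-20, 0.05% BSA; 6-point qHTS titration about 60 µM downward; luminescence read.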
Sequence of Luciferin 4-monooxygenase (Photinus pyralis) (P08659 whole entry, looked up): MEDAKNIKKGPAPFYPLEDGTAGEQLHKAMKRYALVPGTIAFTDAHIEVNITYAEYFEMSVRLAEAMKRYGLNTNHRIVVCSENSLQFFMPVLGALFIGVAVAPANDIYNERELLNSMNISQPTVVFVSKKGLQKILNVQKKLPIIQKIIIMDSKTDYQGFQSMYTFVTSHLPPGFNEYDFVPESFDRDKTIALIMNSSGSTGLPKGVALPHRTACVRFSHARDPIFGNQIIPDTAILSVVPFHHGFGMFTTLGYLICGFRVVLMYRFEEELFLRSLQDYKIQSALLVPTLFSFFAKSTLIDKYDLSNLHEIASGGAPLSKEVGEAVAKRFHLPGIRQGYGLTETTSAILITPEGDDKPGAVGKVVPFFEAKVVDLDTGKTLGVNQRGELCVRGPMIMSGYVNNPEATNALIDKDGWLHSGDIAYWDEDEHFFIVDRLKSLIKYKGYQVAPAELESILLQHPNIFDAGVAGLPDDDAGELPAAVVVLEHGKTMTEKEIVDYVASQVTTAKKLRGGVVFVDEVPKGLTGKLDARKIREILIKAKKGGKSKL
For orientation: In qHTS, concentration-response curves come from the screen itself.
`CCCCN(C(=O)c1nn(C)c(=O)c2ccccc12)c1c(N)n(CCC)c(=O)[nH]c1=O`: the Potency result was “inactive”.

Take `CCOc1ccc(NC(=O)CN(C)C(=O)Cn2c(=O)cnc3ccccc32)cc1OCC`: the Potency entry was “inactive”. In the case of `O=C(CSc1oc(-c2ccc(F)cc2)nc1S(=O)(=O)c1ccc(Br)cc1)NC1CCCCC1` it was “inactive”. The same measure for `COc1ccc(C2/C(=C(/O)c3ccccc3)C(=O)C(=O)N2C)c(OC)c1` (centres undefined): “inactive”. In the case of `COc1cc2ccccc2cc1C(=O)Nc1ccc(S(=O)(=O)Nc2cc(C)on2)cc1` it was “inactive”; in that of `COc1cc(SC)ccc1C(=O)NCCOc1ccccc1Cl`, 6.01 µM (active); in that of `CCn1c2ccc(F)cc2c2nnc(SCCN3CCOCC3)nc21`, “inactive”.

In the case of `O=C(Nn1cnc2ccccc2c1=O)c1ccc([N+](=O)[O-])cc1Cl`, the Potency result is “inactive”.

Regarding `COc1ccc(/C=N/Nc2ncnc3sc4c(c23)CCCC4)cc1O`, the Potency was 1.69 µM (active).

Take `Cc1ccc(-c2noc(-c3nnn(-c4cccc(C(F)(F)F)c4)c3N)n2)cc1`: the Potency entry was “inactive”. In the case of `CCOC(=O)[C@H]1[C@H]2COc3cc(OC)ccc3[C@@H]2N2C(=O)N(c3ccc(Br)cc3)C(=O)[C@@]12C` it was “inactive”; in that of `CC(=O)NC12CC3CC(C1)CC(C(=O)N1CCN(C(=O)c4ccco4)CC1)(C3)C2`, “inactive”; in that of `COc1ccc(-c2onc(C)c2C)cc1S(=O)(=O)NCc1cccs1`, “inactive”. In the case of `Cc1ccc(C(=O)N/C(=C/C=C/c2ccccc2)C(=O)NCc2ccco2)cc1` it was “inactive”. The same measure for `COc1ccc(C(=S)Nc2ccccc2)cc1`: 13.5 µM (active); for `CN(C)c1cc[n+](Cc2ccccc2)cc1`: “inactive”. For the compound `CCn1c(SCC(=O)N/N=C/c2ccncc2)nc2ccccc21`, the Potency result is “inactive”. As for `COc1cc(CN2CC(C)CC(C)C2)cc([N+](=O)[O-])c1O` (centres undefined), the Potency entry is “inactive”. In the case of `Cc1ccnc(NC(=O)c2ccco2)n1` it was “inactive”; in that of `C=CCOc1ccc(/C=C2\SC(=S)N(CCC(=O)O)C2=O)cc1`, 1.69 µM (active). The same measure for `CC(C)n1c(=O)[nH]c2cc(C(=O)Nc3ccccc3)ccc21`: “inactive”; for `Cc1cc(C)c2oc(C(=O)Nc3ccc(S(=O)(=O)Nc4nccc(C)n4)cc3)cc(=O)c2c1`: “inactive”; for `O=C(Nc1ccc2sc3ccccc3c(=O)c2c1)c1ccccc1Cl`: 2.13 µM (active). The same measure for `COc1ccc(NC(=O)CN2C(=O)COc3ccc(S(=O)(=O)N4CCOCC4)cc32)cc1`: “inactive”; for `O=C(c1ccccc1)c1ccc(C(=O)N2CCN(c3ccccc3)CC2)cc1`: “inactive”.

Consider `Cc1ccc(-c2csc(NC3OC(=O)c4ccccc43)n2)cc1` (centres undefined), for which the Potency result was “inactive”. Consider `COc1ccc(C(=O)Nc2sc(C)c(C)c2CN2CCOCC2)cc1`, for which the Potency was 23.9 µM (active).

`CCOc1ccc(/C=N/NC(=O)C(C)Sc2ccccn2)cc1OCC` (centres undefined): the Potency entry is “inactive”. The same measure for `COC1=C(N2CCOCC2)C(=O)c2ccccc2C1=O`: “inactive”; for `Cc1cc(C)cc(NC(=O)C(c2ccccc2)N2CCN(CC(=O)N3CCCC3)CC2)c1` (centres undefined): “inactive”. For `COc1ccc(CCNS(=O)(=O)c2cc(-c3cc(C)no3)ccc2C)cc1OC`, the Potency result is “inactive”. In the case of `CCOc1ccc2oc(C(=O)N(CC)CC(=O)Nc3ccc(NC(C)=O)cc3)c(C)c2c1` it was “inactive”. In the case of `O=c1onc(-c2cccs2)n1Cc1ccccc1` it was “inactive”. In the case of `O=S(=O)(NC1CC1)c1ccc(Cl)cc1` it was “inactive”. As to `CN(CC(=O)NCc1ccc2c(c1)OCO2)CC(=O)Nc1ccc(F)c(F)c1F`, the Potency result is “inactive”.

`Cc1noc(NS(=O)(=O)c2ccc(NC(=O)c3oc4ccc(F)cc4c3C)cc2)c1C`: the Potency is 15.1 µM (active). The same measure for `CSc1ccccc1-c1nnc(-c2ccc(Cl)cc2)o1`: 5.36 µM (active); for `COc1cc(NC(=O)Cn2c(=O)n(Cc3ccco3)c(=O)c3oc4ccccc4c32)cc(OC)c1`: “inactive”; for `CC(OC(=O)CN1C(=O)c2ccccc2C1=O)C(=O)c1ccccc1` (centres undefined): “inactive”. In the case of `CSc1nc(-c2ccccc2Cl)nc2c1Cc1c(CO)cnc(C)c1O2` it was “inactive”; in that of `COc1cccc(C2=CC(=O)C[C@H](c3ccc(F)cc3)C2)c1OC`, “inactive”. With `COc1cccc(OCC(O)CNC(=O)c2oc3c(C)c(C)ccc3c2C)c1` (centres undefined), the Potency entry was “inactive”. In the case of `COc1ccc(C(=O)CC(=O)c2ccc(C)cc2)c(O)c1` it was 21.3 µM (active); in that of `Cc1ccc2c(c1)N(C(=O)CCC(=O)NCc1ccccc1F)CC(C)O2` (centres undefined), “inactive”; in that of `Cc1ccc(NC(=S)N2CCN(c3ncccn3)CC2)cc1C`, “inactive”. The same measure for `S=C(NCCc1ccccc1)N1CCCCC1`: 16.9 µM (active). On to `O=C(O)CCCCCNc1ncnc2ccc(Br)cc12`, for which the Potency entry is “inactive”. In the case of `COc1ccc([C@H]2CC(=O)C=C(c3ccc(C)cc3)C2)cc1`, the Potency result is “inactive”. In the case of `COc1ccc(C2CC(c3cccs3)=NN2c2ccccc2)cc1` (centres undefined) it was 21.3 µM (active); in that of `O=C(CSc1oc(-c2ccco2)nc1S(=O)(=O)c1ccccc1)c1ccc(Cl)cc1`, “inactive”; in that of `Cc1ccc(N(CC(=O)NCC(C)c2ccccc2)S(=O)(=O)N(C)C)cc1` (centres undefined), “inactive”. The same measure for `CCCCOC(=O)/C(C#N)=C/c1ccc(-c2cccc(C(F)(F)F)c2)o1`: “inactive”. In the case of `CCOC(=O)c1ccc(NC(=O)C2CC(=O)NC(=Nc3ccc(C)c(C)c3)S2)cc1` (centres undefined) it was “inactive”; in that of `O=C(COC(=O)c1ccccc1C(=O)c1ccccc1)c1ccco1`, “inactive”.

Consider `CCOC(=O)c1sc(NC(=O)C2CSC3(C)CCC(=O)N23)nc1C` (centres undefined), for which the Potency entry is “inactive”. In the case of `O=C(O[C@@H]1[C@H](Cc2ccccc2)NS(=O)(=O)[C@H]2C[C@@H]3C=C[C@]12O3)c1ccccc1Br` it was “inactive”. In the case of `COc1ccc(CNC(=O)COc2ccccc2C(=O)c2cnn(-c3ccccc3)c2)cc1OC` it was 5.36 µM (active).

On to `NC(=O)Cc1nc2scc(-c3ccc(Cl)cc3)c2c(=O)[nH]1`, for which the Potency entry is “inactive”. In the case of `Cc1ccnc(NS(=O)(=O)c2ccc(NC(=O)c3ccc(S(=O)(=O)N(C)C)cc3)cc2)n1` it was “inactive”; in that of `COCCCNc1nc2c(-c3cccc(C)c3)nnn2c2ccc(Cl)cc12`, “inactive”; in that of `C=CCn1c(SCc2c(C(=O)OC)sc(N)c2C(=O)OC)nnc1-c1ccc(Cl)cc1`, “inactive”. For the compound `Cc1cc(F)ccc1S(=O)(=O)Nc1ccc(C(=O)N(C)Cc2ccco2)cc1`, the Potency entry is “inactive”.

For `O=C(CN1CCN(c2ccc(O)cc2)CC1)Nc1ccc(-c2ccccc2)cc1`, the Potency entry is “inactive”.

Take `CC(C)(C)Nc1nc(-c2ccccn2)nc2ccccc12`: the Potency entry is “inactive”.

Consider `O=c1c2ccccc2c(-c2ccc(F)cc2)nn1-c1ccc(C(F)(F)F)cc1`, for which the Potency result was “inactive”. In the case of `O=C(CSC(=S)N1CCCCC1)c1c(F)cccc1F` it was 2.13 µM (active). In the case of `Cn1nnnc1SCCNCc1ccc(Cl)c(Cl)c1`, the Potency result is “inactive”. Consider `CCOc1ccc2oc(=O)cc(CN3CCN(C(=O)c4ccc(F)cc4)CC3)c2c1`, for which the Potency result was “inactive”.

For `Cc1cccc(NC(=O)CSc2nc3[nH]ncc3c(=O)[nH]2)c1`, the Potency entry was “inactive”.

For the compound `CC(=O)NN1C(=O)c2ccccc2NC1c1ccccc1` (centres undefined), the Potency result was “inactive”. In the case of `CC(C)OCCCNc1ncnc2c1[nH]c1ccc(F)cc12` it was 15.1 µM (active); in that of `CCOC(=O)c1ccc(-c2ccc(/C=C(\C#N)C(=O)Nc3ccc(OCC)cc3)o2)cc1`, “inactive”. In the case of `O=C(NCCc1csc(-c2ccc(C(F)(F)F)cc2)n1)C(=O)Nc1ccc(F)c(Cl)c1` it was “inactive”. In the case of `Cc1ccc(N2C(=O)CC(NCc3ccc4c(c3)OCO4)C2=O)cc1Cl` (centres undefined) it was “inactive”. Consider `O=C(CSc1cn(CC(=O)N2CCOCC2)c2ccccc12)Nc1ccccc1`, for which the Potency result is “inactive”.

Turning to `CSc1ncc(C(=O)NCCCc2ccccc2)c(C)n1`, the Potency result was “inactive”. The same measure for `COC(=O)CC1=NN(c2nc(C)cc(C)n2)C(=O)C1`: “inactive”.

Turning to `CN1CCC(N(C)S(=O)(=O)c2ccc(NC(=O)c3cccc(C#N)c3)cc2)CC1`, the Potency result is “inactive”.

`Cc1ccc(NC(=O)Nc2ccc3oc(C)nc3c2)cc1`: the Potency is 1.2 µM (active). In the case of `CCCc1cc(=O)oc2c(C)c(OCC(=O)N3CCC(C(=O)O)CC3)ccc12` it was “inactive”.

For the compound `CNC(=O)c1sc(NCc2ccccc2OC)nc1C`, the Potency entry was “inactive”. The same measure for `Cc1cc(C(=O)COC(=O)C2CC2)c(C)n1-c1ccc(F)cc1`: 0.169 µM (active).

`COCCN(C(=O)c1ccco1)c1nnc(-c2ccc(OC)cc2)s1`: the Potency is 21.3 µM (active). `COc1cc(Nc2nc(-c3ccc(OC)c(OC)c3)nc3ccccc23)cc(OC)c1`: the Potency entry is “inactive”. The same measure for `Cc1ccc(CNS(=O)(=O)CCNC(=O)c2ccccc2)cc1`: “inactive”; for `CC(C)(C)c1ccc(OC2=CS(=O)(=O)c3ccccc32)cc1`: 15.1 µM (active); for `O=C(CNC(=O)c1ccccc1)NCC(=O)OCC(=O)c1ccccc1`: “inactive”. The same measure for `COc1ccc(C2CC(c3ccc(C)cc3)Nc3ncnn32)cc1` (centres undefined): “inactive”; for `FC(F)(F)c1cccc(N/N=C/c2ccccc2)c1`: 12 µM (active); for `O=C(COc1ccccc1F)Nc1ccc(C(=O)OCc2cc(=O)n3nc(C4CC4)sc3n2)cc1`: “inactive”.

Turning to `Cc1cc(C)c(CN2CCN(C(=O)Cn3ccc(NC(=O)OCc4ccccc4)nc3=O)CC2)c(C)c1`, the Potency result was “inactive”.

Regarding `CCN(CC)C(=O)c1nc[nH]c1C(=O)N(C)Cc1ccccc1`, the Potency result was “inactive”. Turning to `Cc1ccc(-c2cc(C(=O)N3CCc4ccccc4C3)no2)cc1`, the Potency is 23.9 µM (active). In the case of `CCOc1cc(C(=S)N2CCOCC2)ccc1O`, the Potency result was “inactive”. The same measure for `COc1ccc(Nc2ncnc3sc(-c4ccccc4)cc23)c(OC)c1`: 19 µM (active); for `Cc1ccccc1CNC(=O)C1CCCN(S(=O)(=O)N(C)c2ccc(F)cc2)C1` (centres undefined): “inactive”; for `Cc1nc(/N=C(\N)NC(=O)NC2CCCCC2)nc2ccccc12`: 16.9 µM (active). The same measure for `COc1ccc(NC(=O)CCCc2nnc3n(CCC(C)C)c(=O)c4sccc4n23)c(OC)c1`: “inactive”; for `Cc1ccc2c(=O)c(C(=O)c3ccc(F)cc3)cn(CC(=O)NC3CCCCC3)c2n1`: “inactive”. In the case of `COC(=O)c1cccnc1NC(=S)NC(C)C` it was “inactive”; in that of `CC(C)c1c(C(=O)N/N=C/c2ccc(-c3ccccc3)cc2)nnn1-c1nonc1N`, “inactive”; in that of `O=C(Nc1ccc(F)cc1F)c1cnn(-c2ccc(F)cc2)c1-n1cccc1`, “inactive”.

In the case of `Cc1ccc(-n2nc(N)c3c(=O)oc(N(C)C)nc32)cc1`, the Potency entry was “inactive”.

On to `COc1ccc(CNC(=O)c2cc3cccc(OC)c3oc2=O)cc1`, for which the Potency entry was “inactive”.

The values above are taken from PubChem BioAssay AID588342 (National Center for Advancing Translational Sciences (NCATS), 2011).
